Screens (PubChem)
This is a sample that favours compounds with a hit; in the whole collection about 1.2% have one here.
hERG WT inh = KCNH2 (human, wildtype) channel inhibition; activity change, % at 1.84 µM; U2OS, BacMam KCNH2, thallium flux FluxOr; hits give low values; 340,000 tested, 0.37% active; Q12809; AID 720551;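 active = maximum activity change below -70%; inconclusive = maximum activity change between -70% and -50%; inactive = maximum activity change above -50%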
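U2OS cells transduced with wild-type KCNH2 virus are loaded with FluxOr dye for 45 min, and thallium flux is measured in kinetic reads before and after stimulation buffer. Rate constants are normalized to DMSO controls.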
KinaseGlo FLuc = blocks Kinase-Glo luciferase, a counter-screen artifact | Q27757 | Kinase-Glo luciferase, ATP luminescence, 8 min | Potency, µM (doses to about 38.3 µM), without a hit: at the highest dose activity change, negative = inhibition, hits mostly inhibitors | 200,000 tested, 0.28% active; active = well fitted inhibition curve with a large enough effect; inconclusive = small, poorly fitted or top-dose-only effect; also: potency is read from the fitted curve at half-maximal effect; nearly all actives have a fitted effect of over 60% in size
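Compound is pinned into ATP-containing buffer (10 uM ATP, imidazole pH 7.2, 7 mM MgCl2). Kinase-Glo luciferase reagent is then added. Light output is recorded following an 8-min room-temperature incubation.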
KCNH2 3.1 inh = KCNH2 3.1 (human) potassium channel inhibition; 340,000 tested, 0.95% active; activity change, % (tested at about 1.8 µM); U2OS KCNH2 3.1, thallium flux FluxOr; hits give low values;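 active = maximum activity change below -70%; inconclusive = maximum activity change from -70% to -50%; inactive = maximum activity change above -50%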;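 also: thallium influx rate constant from kinetic fluorescence after stimulation buffer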
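Measured as rate of thallium-driven FluxOr signal in transduced U2OS cells carrying the 3.1 channel, read kinetically for 2 min upon stimulation; values are rate constants scaled to DMSO control wells.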
Numbers without * were called inactive; u = inconclusive; x = no result shown; [ ] = another dose, or the depositor's remark. % is scaled to controls: 0 for no effect and ±100 for the full control effect.

SMILES	hERG WT inh	KinaseGlo FLuc	KCNH2 3.1 inh
CN1/C(=C\C(=O)c2cccs2)Sc2ccccc21	9	x	14
CN(C(=O)c1ccc(NC(=O)Cc2ccc(NC(=O)C3CCCN(C(=O)C4CC4)C3)cc2)cc1)C1CCCC1 (configuration not stated)	-4	x	-23
COc1ccc(OC)c(C(=O)NC(CC(N)=O)c2ccc(NCC3CC3)c([N+](=O)[O-])c2)c1 (configuration not stated)	1	x	-121*
O=S(=O)(NCCNC/C=C/c1ccc(Br)cc1)c1cccc2cnccc12	x	-5%	x
O=C(CN1CCN(Cc2ccc(Cl)cc2)C1=O)NCCCN1CCOCC1	-7	-4%	2
COc1ccc(C(=O)NC(=S)N2CC(C)OC(C)C2)cc1 (configuration not stated)	-13	0%	-5
COC(=O)[C@@H](NC(=O)O[C@@H]1C(=O)c2cc(OC)ccc2O[C@H]1c1ccc(OC)c(Br)c1)C(C)C	x	-1%	x
COc1ccc(CCNC(=O)c2ccc(Cl)cc2)cc1OC	2	0%	-8
Cc1nn(C)cc1S(=O)(=O)N1CCN(c2ccccc2)CC1	1	x	-3
O=C(CN1C(=O)c2cccnc2Oc2ccc(Cl)cc21)N1CCOCC1	-14	x	1
COc1cc(OC)cc(-c2nnc(Nc3nc4c(F)cccc4s3)o2)c1	2	6%	12
Cc1ccc(C)c(N2CCN(S(=O)(=O)c3ccc4c(c3)CCN4C(=O)CCC(=O)O)CC2)c1	5	2%	-4
O=C(CCN1CCN(CCO)CC1)Nc1ccccc1	7	x	6
COc1cccc(C(=O)C2CCCN(Cc3cccc(OCCO)c3)C2)c1 (configuration not stated)	3	x	11
CCOC(=O)c1c(NC(=O)CSc2nnnn2-c2ccccc2OCC)sc2c1CC(C)(C)NC2(C)C	-19	x	-81*
CC1(c2ccc(OCC#N)cc2)C=C(c2ccc(OCC#N)cc2)n2nc(C(F)(F)F)nc2N1 (configuration not stated)	-7	0%	-106*
CCCN(CC1CCCO1)C(=O)CCc1nnc(CCc2ccc(OC)cc2)o1 (configuration not stated)	-1	x	15
CCC(C)(C)C(=O)Nc1cc([N+](=O)[O-])ccc1F	-250*	2%	-176*
CCCCNc1c(-c2ccc(SC(C)CC)c(OC)c2)nc2ccc(C)cn12 (configuration not stated)	26	x	-31
O=C(NCc1ccco1)c1ccc2c(=O)n(Cc3ccco3)c(SCC(=O)N3CCCC3)nc2c1	7	0%	-19
O=C(/C=C/c1ccc(Cl)cc1)OCC(=O)c1ccc[nH]1	3	x	2
Cc1cccc(S(=O)(=O)N2CCCc3ccccc32)c1	16	x	-8
O=C(c1cc2sccc2n1Cc1ccc(F)cc1)N1CCN(c2nc3ccccc3s2)CC1	-16	1%	-90*
Cc1cc(C)cc(C(=O)N(C)C2CCCN(Cc3ccccc3F)C2)c1 (configuration not stated)	0	x	-4
CS(=O)(=O)N1CCN(c2ccc(NC(=O)c3ccc(-c4ccc(Cl)cc4)o3)cc2)CC1	12	-1%	-32
SMILES	hERG WT inh	KinaseGlo FLuc	KCNH2 3.1 inh
c1cc2nncn2nc1N1CCCC1	-6	-3%	2
Cc1ccccc1C(=O)Nc1nnc(-c2ccc(C(C)(C)C)cc2)s1	-4	1%	-8
Cc1ccc(CCNC(=O)c2cc(-c3ccncc3)nc3ccc(S(=O)(=O)N4CCOCC4)cc23)cc1	17	x	-3
CCC(CC)C(=O)Nc1c2c(nn1-c1ccc(F)cc1)CS(=O)(=O)C2	3	x	-81*
NC(=O)c1ccccc1N/C=C/C(=O)c1ccccc1	0	11µM*	-7
CCOC(=O)C1(CCOc2ccccc2)CCN(Cc2ccc(-n3cccn3)cc2)CC1	-130*	-3%	-108*
Nc1ccccc1-c1nnc2n1CCCCC2	-86*	x	13
C=CCOc1ccccc1CN1CCC(Oc2cc(C(=O)NC3CC3)ccc2OC)CC1	-99*	x	-77*
Cn1c(-[n+]2c(-c3ccccc3)cc(-c3ccccc3)cc2-c2ccccc2)nc2c([N+](=O)[O-])cccc21	-6	2%	-19
CCOC(=O)C1CCCN(C(=O)c2ccc(-c3ccc([N+](=O)[O-])cc3)o2)C1 (configuration not stated)	-2	x	-7
COc1ccc(NC(=O)/C=C/c2ccc(OC(F)F)cc2)cn1	4	x	-75*
COc1ccc(NC(=O)CN(C)C(=O)CSCc2c(C)noc2C)cc1	-4	x	4
C/C(=N/NC(=O)c1ccc(C)s1)c1cccc(NC(=O)COc2ccc(Cl)cc2C)c1	-7	2%	-4
O=C(N=C1SC2CS(=O)(=O)CC2N1c1ccc(Br)cc1Cl)C1CC1 (configuration not stated)	8	x	6
O=C(CCl)Nc1ccccc1C(=O)NCc1ccccc1	-7	-3%	-109*
